Mtb UGM inh = blocks M. tuberculosis UGM enzyme. P9WIQ1. purified UGM, fluorescence polarization probe displacement. inhibition, % at 10 µM. hit rate 0.06% among 320,000; in the data active = inhibition above about 10%, passing the limit was not always enough
ugtP null kill = growth inhibition of S. aureus ugtP deletion strain. S. aureus RN4220 ugtP deletion, OD600 growth, 16 h. growth inhibition, % (concentration not given with the values). hit rate 0.54% among 330,000. AID 1259309; in the data active = growth inhibition above about 68%;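 note: plate controls were untreated wells for no effect and antibiotic for full effect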
Mtb hypoxia rep = reduces hypoxia-regulated biosensor signal in M. tuberculosis; M. tuberculosis hypoxia-regulated fluorescent reporter, fluorescence; fluorescence inhibition, % (test concentration not listed); hit rate 0.1% among 300,000; in the data active = fluorescence inhibition mostly above about 23%, no sharp cut-off; inactive = mostly below about 17%
Mtb bLac sens = beta-lactam sensitization of Mtb H37Rv. M. tuberculosis H37Rv growth with meropenem, percent inhibition. inhibition, % at 25 µM. hit rate 0.27% among 330,000. AID 434955; call rule not given here;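 note: growth measured after seven days incubation then overnight dye step; 0% = bacteria only wells and 100% = bacteria with antibiotic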
Sa RN4220 lethal = kills Staphylococcus aureus RN4220 | S. aureus RN4220 growth, OD600, 16 h | inhibition, % (test concentration not listed) | hit rate 0.33% among 330,000; in the data active = inhibition above about 85%;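 note: plate controls were untreated cells for no effect and reference antibiotic for full effect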
Rv3671c protease = inhibits the M. tuberculosis serine protease Rv3671c. P9WHR9. AID 2606. inhibition, % at 5.96 µM. hit rate 0.048% among 320,000; in the data active = inhibition above about 38%;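 note: extracellular domain of Rv3671c used as enzyme; 0% = enzyme with DMSO and 100% = no enzyme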
Target sequence (P9WHR9 whole entry, looked up, the tested form may be a part): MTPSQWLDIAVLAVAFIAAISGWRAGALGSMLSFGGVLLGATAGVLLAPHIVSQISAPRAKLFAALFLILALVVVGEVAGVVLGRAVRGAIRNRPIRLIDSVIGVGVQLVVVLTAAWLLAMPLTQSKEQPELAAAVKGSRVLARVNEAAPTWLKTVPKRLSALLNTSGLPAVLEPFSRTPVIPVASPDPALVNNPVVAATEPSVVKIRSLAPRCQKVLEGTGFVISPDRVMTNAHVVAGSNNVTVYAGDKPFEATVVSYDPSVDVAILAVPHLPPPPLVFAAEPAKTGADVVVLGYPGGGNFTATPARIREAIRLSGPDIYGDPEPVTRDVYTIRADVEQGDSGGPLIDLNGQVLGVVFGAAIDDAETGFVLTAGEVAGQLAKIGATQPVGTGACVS
* = called active by the depositor; · = no result given. Rows were chosen to be rich in hits. Some 0.68% of all compounds tested hit in one or more screens of this group.

SMILES	Mtb UGM inh	ugtP null kill	Mtb hypoxia rep	Mtb bLac sens	Sa RN4220 lethal	Rv3671c protease
Cc1cccc(Cn2nnc3c2C(=O)c2ccccc2C3=O)c1	3.9	85.6*	9.0	49.6	69.3	-1.2
Cc1ccccc1Cn1nnc2c1C(=O)c1ccccc1C2=O	-0.1	50.8	5.7	6.3	39.0	-12.5
COC(=O)CC1=C(C(=O)OC)C2(C(=O)Nc3c(C)cccc32)C(C#N)=C(N)O1 (stereo not given)	-0.9	94.5*	-0.5	2.3	97.3*	-12.7
C=CCn1c(SCc2c(C)noc2C)nc2sc3c(c2c1=O)CCCC3	-3.7	72.8	2.2	46.1	2.4	-4.4
O=C(NC1CCCCCC1)c1c(O)c2ccccc2[nH]c1=O	1.8	10.2	7.2	-1.6	3.6	3.0
Cc1onc(-c2ccccc2)c1-c1nc2cc(Cl)ccc2c(=O)o1	2.8	·	·	-4.6	·	-6.2
CN1CCN(c2ccc(NC(=S)NC(=O)c3cccc4c(Cl)cccc34)cc2)CC1	0.0	97.8*	-10.8	43.5	-3.7	5.5
O=C(O)[C@]1(S(=O)(=O)c2ccccc2)CC2ON=C(c3cccc(Br)c3)C2C1 (stereo not given in full)	·	3.7	2.4	·	4.9	·
CN(C)c1ccc(/C=C/c2ccc3ccccc3[n+]2C)cc1	-2.0	95.4*	10.8	64.9	96.7*	-58.0
O=C(Nc1cc(C(F)(F)F)ccc1N1CCOCC1)c1n[nH]c(=O)c2ccccc12	-1.3	98.0*	5.3	6.5	99.7*	-3.9
O=C1/C(=C\c2cc([N+](=O)[O-])ccc2O)SC(=S)N1Cc1ccc(Cl)cc1	-3.6	64.9	9.0	24.4	88.1*	-183.3
O=C(c1ccc(CS(=O)Cc2ccc(Cl)cc2)o1)N1CCN(c2ccccc2)CC1 (stereo not given)	-3.2	93.8*	-2.7	1.8	-5.6	7.0
CCCCN(C(=O)CSc1nnc(-c2ccco2)o1)c1c(N)n(Cc2ccccc2)c(=O)[nH]c1=O	0.8	6.3	-2.4	5.2	0.5	10.5
Fc1cccc(CCN2CCNCC2Cc2cccc3ccccc23)c1 (stereo not given)	·	-28.5	19.1	·	-6.3	·
CC1OC(OC2C(COC3OC(CO)C(O)C(O)C3O)OC(OC3CC[C@]4(C)C(CC[C@@]5(C)C4C=C[C@]46OC[C@@]7(CCC(C)(C)CC74)C(O)C[C@@]56C)C3(C)C)C(O)C2O)C(O)C(O)C1O (stereo not given in full)	·	4.9	-3.1	·	4.6	·
Cc1ccc(/C=C/C(=O)c2cc(Br)ccc2OC(=O)c2ccco2)cc1	-0.6	27.1	6.2	65.5	2.4	-11.1
C=CCc1cc(C=O)cc(OC)c1OCc1ccc(Cl)cc1	1.2	86.1*	·	-1.0	-4.1	-0.9
CC1CCC(C(C)C)C(OC(=O)Cn2c(-c3ccc(F)cc3)[n+](C)c3ccccc32)C1 (stereo not given)	·	100.2*	·	99.5	96.9*	6.3
CC(C)(C)c1ccc(CNc2cc(N3CCOCC3)ccc2[N+](=O)[O-])cc1	1.4	91.7*	13.9	18.8	-3.5	-7.6
COC(=O)NC(c1ccccc1)[C@@]1(C)CC1C(C)C(=O)Nc1ccc2ccccc2c1 (stereo not given in full)	·	1.0	18.9	·	-1.1	·
O=C(NN=Cc1ccc([N+](=O)[O-])o1)c1ccccc1NS(=O)(=O)c1cccs1	·	100.0*	14.1	·	100.0*	·
Cc1ccc(S(=O)(=O)N2C(c3cccs3)CC=C(C(=O)O)C2c2ccc(Cl)cc2)cc1 (stereo not given)	·	11.0	-0.8	·	22.6	·
O=S1(=O)Nc2c(ccc3cccnc23)-c2ccccc21	4.3	98.4*	·	86.0	98.5*	-6.8
CC(C(=O)Nc1ccc2ccccc2c1)C1C[C@]1(C)C(NC(=O)c1cccnc1)c1ccccc1 (stereo not given in full)	·	-1.2	-6.4	·	-3.5	·
O=C(NC1CC1)C1=CC(c2c[nH]c3ccccc23)CC(OCc2ccc(CO)cc2)O1 (stereo not given)	·	-1.4	-0.9	·	2.3	·
SMILES	Mtb UGM inh	ugtP null kill	Mtb hypoxia rep	Mtb bLac sens	Sa RN4220 lethal	Rv3671c protease
O=C(NN=Cc1ccc([N+](=O)[O-])o1)c1cc(-c2cccc(Br)c2)nc2ccccc12	·	100.3*	·	·	115.4*	·
O=C(O)c1cc(-c2ccc(-c3c(-c4ccc5c(c4)OCO5)noc3-c3ccsc3)cc2)nc2ccccc12	-2.8	93.7*	-0.2	4.1	96.3*	-3.2
CCCCCCCCCCCCCCCCn1cc[n+](C)c1	0.5	99.5*	12.4	95.4	100.7*	13.2
O=C(Nc1ccc([N+](=O)[O-])cc1Cl)c1cc(Cl)ccc1O	-2.5	100.1*	·	100.0	100.9*	-2.9
CN(C)CCCNc1cc(C(C)(C)C)nc2c(-c3ccc(Cl)cc3)cnn12	-0.8	99.8*	·	99.9	100.7*	3.9
Cc1ccc(C(=O)N2CCN(c3ccc(NC(=S)NC(=O)Cc4ccccc4)cc3)CC2)cc1	-0.6	90.2*	·	99.1	6.4	-0.5
O=C(Nc1cccc(Cl)c1)c1cccc(Oc2ccc([N+](=O)[O-])cc2Cl)c1	-2.8	-21.7	0.7	0.7	-12.0	-172.1
O=S(=O)(c1cccc(Br)c1)N1CCN(c2ncnc3scc(-c4ccccc4)c23)CC1	·	99.1*	6.4	·	97.6*	·
Cc1ccccc1OCCC(=O)NNC(=O)c1ccccc1F	-1.4	9.1	32.6*	2.7	5.7	2.1
CC(=O)c1ccc(N2CCN(C(=O)c3cccc(Oc4ccccc4)c3)CC2)cc1	-1.0	86.6*	6.8	7.9	-7.1	-2.9
CCCCNC(=O)c1sc(=S)n2c1[nH]c(=O)c1ccccc12	2.2	82.0*	7.2	-6.2	73.7	-3.4
O=C1c2cccc3cccc(c23)C(=O)N1CCN1CCN(C(=S)Nc2ccc(Cl)cc2)CC1	-0.1	-5.0	3.6	1.8	-1.1	0.1
CCN(CC)c1ccc2nc3ccccc3[n+](CC)c2c1	4.0	·	·	98.8	·	-1.9
N#CC(=NNc1ccc(Cl)cc1)C(N)=S	·	88.1*	·	·	81.3	·
O=C(C1=CC(c2coc3ccccc3c2=O)CC(OCc2ccc(CO)cc2)O1)N1CCN(Cc2ccccc2)CC1 (stereo not given)	·	2.1	3.8	·	7.6	·
CC(C)(C)c1cc[n+](-c2[nH]c(=O)sc2/C=N/NC([S-])=Nc2ccccc2)cc1	18.2*	·	·	1.6	·	8.6
CCOc1ccc(C=C(NC(=O)c2ccccc2Cl)C(=O)O)cc1	·	-2.0	7.0	·	5.8	·
C#CCOCCOCCOCCNc1nc(N2CCN(C(=O)CCCCCCCCCCNC(=O)C(CCCCN)n3cc(CCO)nn3)CC2)nc(N2CCN(C(=O)CCCCCCCCCCNC(=O)C(CCCCN)n3cc(CCCC(=O)O)nn3)CC2)n1 (stereo not given)	·	15.2	15.6	·	8.7	·
NC(=O)C(CC(=O)O)NC(=O)C1CCOc2c(I)cc([N+](=O)[O-])cc2C(=O)NC(CCC(=O)O)C(=O)NC(CO)C(=O)N1 (stereo not given)	·	0.7	15.1	·	8.5	·
CCNC1CN(CCCOC)S(=O)(=O)c2sc(S(N)(=O)=O)cc21 (stereo not given)	·	4.3	6.4	·	7.0	·
CC1CCC(C(C)C)C(OC(=O)Cn2c(-c3ccccc3)[n+](C)c3ccccc32)C1 (stereo not given)	-1.1	100.5*	·	99.8	99.5*	-8.2
C=CCSc1nc2c(c(C3CC=CCC3)c1C#N)CCC2 (stereo not given)	0.4	97.2*	2.9	5.1	-3.5	-7.3
O=C1NC(c2ccccc2)COC(=O)C(Cc2ccc(F)cc2)CCC=CCC1CC(=O)N(CCO)Cc1ccccc1 (stereo not given)	·	7.9	-3.4	·	-9.4	·
